# Screens deposited in PubChem by several laboratories.
# A selection: hits, their analogues and other compounds. The true share with any hit is near 1.2%.
# NOD2-RIPK2 inh: inhibitors of human NOD2-RIPK2 interaction; O43353; inhibition, % at 4.98 µM; 360,000 tested, 0.38% active; CHO BLA complementation NOD2-RIPK2, CCF4 ratio; in the data active = inhibition above about 21%;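 also: 0% = vehicle only and 100% = reference blocker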
# NPR2 activator: GC-B (human) receptor activation; HEK293-GC-B cells, CNP EC30, cGMP TR-FRET; 0% at EC30 CNP, 100% saturating CNP; AID 1920062; 370,000 tested, 0.11% active; P20594; activation, % at 10 µM;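 active = activation at 10 µM reaching about 35% in either raw or pattern-adjusted values, limit read from the data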
# GC-A act: GC-A (human) enzyme activation | P16066 | HEK293 GC-A cells, cGMP TR-FRET, EC30 ANP; 0% at EC30 ANP, 100% saturating ANP | activation, % at 10 µM | 370,000 tested, 0.14% active; in the data active = activation above about 40%
# Neddyl block: inhibitors of human cullin neddylation; TR-FRET cullin neddylation, biochemical; AID 651699; inhibition, % at 25 µM; 360,000 tested, 0.58% active; P61081+Q13564; in the data active = inhibition above about 36%
# TLR9-MyD88 inh: inhibitors of human TLR9-MyD88 binding. inhibition, % at 4.98 µM. Q9NR96+Q99836. CHO BLA complementation TLR9-MyD88, CCF4 FRET ratio. 340,000 tested, 0.21% active;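 active = inhibition above the mean over all tested compounds plus 3 SD, cut at about 21% in these data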;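 also: 0% = DMSO only wells and 100% = clavulanate BLA inhibitor control wells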
# TLR4-MyD88 BLA: TLR4-MyD88 interaction inhibition in cells | O00206+Q99836 | HeLa CL3-4 TLR4/MyD88 BLA complementation, FRET ratio | inhibition, % at 8.4 µM | 200,000 tested, 0.18% active | AID 861; in the data active = inhibition above about 25%;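 also: 0% = vehicle and 100% = reference inhibitor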
# TLR9-MyD88 conf: confirmation of human TLR9-MyD88 binding inhibitors. shares compounds with TLR9-MyD88 inh. CHO TLR9/MyD88 BLA complementation, CCF4 FRET ratio. inhibition, % at 4.98 µM. 680 tested, 51% active. AID 540250;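 active = mean inhibition across three repeats above about 21% taken from the earlier screen, limit read from the data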;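 also: blue over green emission ratio reports constitutive TLR9 MyD88 association via BLA complementation; 0% = DMSO vehicle wells and 100% = clavulanate BLA inhibitor wells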
# BLA nonselective: non-selective beta-lactamase inhibitors in TLR9-MyD88 counter-screen | shares compounds with TLR9-MyD88 inh | CHO-BLA cells, CCF4 FRET ratio, BLA reporter | 680 tested, 7% active | inhibition, % at 4.98 µM;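 active = mean inhibition above a 50% cutoff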;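 also: counterscreen of TLR9-MyD88 hits on CMV-driven BLA in CHO-K1 cells; 0% = DMSO alone and 100% = clavulanate blocking BLA; higher means less blue over green ratio so more BLA blockade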
# TLR9 CHO tox: CHO cell toxicity counter-screen for TLR9-MyD88 inhibitors; shares compounds with TLR9-MyD88 inh; TLR9-MyD88 CHO cells cytotoxicity, luminescence; inhibition, % at 4.98 µM; 680 tested, 39% active; in the data active = inhibition above about 11%
# An asterisk follows results filed as active; nt = not tested or not shown.
SMILES,NOD2-RIPK2 inh,NPR2 activator,GC-A act,Neddyl block,TLR9-MyD88 inh,TLR4-MyD88 BLA,TLR9-MyD88 conf,BLA nonselective,TLR9 CHO tox
CS(=O)(=O)N1CCC[C@]2(CC[C@H](CCC#N)O2)C1,nt,-2,-1,nt,nt,nt,nt,nt,nt
Cc1ccc(NC(=O)c2cccc(C(F)(F)F)c2)cc1NC(=O)c1[nH]cnc1C(N)=O,-6,3,1,14,28*,nt,2,5,-3
CC(=O)Nc1nc2n(n1)C(c1ccccc1)C=C(c1ccccc1)N2 (configuration not stated),56*,nt,nt,nt,56*,18,34*,40,1
CN1/C(=C\C(=O)c2cncc(Br)c2)C(C)(C)c2ccccc21,14,-7,-1,nt,22*,16,10,14,26*
Cc1ccc(C)c(S(=O)(=O)N2CCN(CC(=O)N3CCc4ccccc4C3)CC2)c1,-10,4,1,0,36*,-6,-2,3,0
C=CCC1(O)C(=O)Nc2ccccc21 (configuration not stated),-10,0,0,-5,-2,8,nt,nt,nt
CCOC(=O)C1CCCN(C(=O)c2cc3c(-c4cccc(OC)c4)nn(C)c3s2)C1 (configuration not stated),5,-9,3,-19,28*,-5,3,-2,27*
CC(C)NC(=O)C1C(c2ccc(C(F)(F)F)cc2)=Nc2ccccc2N1C(=O)c1cc2ccccc2[nH]1 (configuration not stated),-6,-6,-1,12,nt,nt,nt,nt,nt
O=C(NCCCl)NNc1c(Cl)cc(Cl)cc1Cl,-1,-3,-2,1,22*,-13,2,0,3
CN(C)/C=C1\C=C2C(=O)c3ccccc3N2C1=O,1,-14,-5,-364,23*,nt,7,8,-1
CCN(CC)c1ccc(-c2sc(Nc3ccccc3)n[n+]2-c2ccc(F)cc2)cc1,10,-5,-3,-54,11,nt,nt,nt,nt
Cc1oc(-c2cc(F)ccc2F)nc1CN1CCN(c2cnccn2)CC1,1,-2,-2,13,22*,-2,-2,-3,2
CCN(C(=O)COC(=O)c1cccc(S(=O)(=O)NCc2ccccc2)c1)c1ccccc1,19,3,2,3,22*,nt,5,9,3
O=C(NCc1ccco1)C1CCCN(S(=O)(=O)c2cccs2)C1 (configuration not stated),nt,-2,-2,nt,nt,nt,nt,nt,nt
CCN(C[C@H]1N[C@@](CC)(C(=O)OC)[C@H]2C(=O)N(C)C(=O)[C@@H]12)C(=O)Nc1ccc(C)cc1,-10,-1,0,3,-11,nt,nt,nt,nt
Cn1c(NCCN2CCCC2)nc2cc(-c3ccsc3)sc2c1=O,-2,-5,-3,-75,nt,nt,nt,nt,nt
COc1cc(C(=O)NC2CCN(C)CC2)ccc1Nc1ncc2c(n1)N(C1CCCC1)CCC(=O)N2C(C)C,-19,nt,nt,31,-2,nt,nt,nt,nt
CCC(C)NC(=O)c1ccc2nc(-c3ccc(OC)c(OC)c3)c(-c3ccc(OC)c(OC)c3)nc2c1 (configuration not stated),-8,1,5,-232,0,nt,nt,nt,nt
COc1cc(/C=C/C(=O)OCC(=O)Nc2ccc3[nH]c(=O)[nH]c3c2)ccc1OC(F)F,-10,1,-4,-3,23*,nt,7,3,7
Cc1ccc(NC(=O)/C(CN(C)C)=N\O)cc1,13,2,2,4,24*,17,6,8,0
CCOC(=O)Cc1csc(/N=C/c2c(O)n(-c3ccccc3C(F)(F)F)c(=O)c3ccccc23)n1,9,8,7,nt,22*,18,8,9,10
CSCCC(C(=O)OCC(=O)c1ccc(C)c(C)c1)N1C(=O)c2cc(Cl)c(Cl)cc2C1=O (configuration not stated),-8,7,-1,-28,22*,-11,-1,-3,2
CCc1cccc(C)c1NC(=O)COC(=O)c1c2c(nc3ccccc13)/C(=C\c1cccs1)CCC2,1,6,4,16,-9,-10,nt,nt,nt
CC(C)C(NC(=O)[C@H](Cc1ccc(O)cc1)NC(=O)OC(C)(C)C)P(=O)(O)OC(Cc1ccccc1)C(=O)O (some centres not stated),nt,1,-1,nt,nt,nt,nt,nt,nt
O=C(CSc1nc(-c2ccccc2)ns1)N1CCOCC1,-2,-2,2,2,5,-4,nt,nt,nt
SMILES,NOD2-RIPK2 inh,NPR2 activator,GC-A act,Neddyl block,TLR9-MyD88 inh,TLR4-MyD88 BLA,TLR9-MyD88 conf,BLA nonselective,TLR9 CHO tox
COc1cc(C(=O)Nc2ccc3oc(-c4cccnc4)nc3c2)cc(OC)c1OC,-2,-1,7,26,-2,3,nt,nt,nt
O=S(=O)(Nc1cccc2ncccc12)c1cccs1,52*,nt,nt,nt,29*,5,26*,12,103*
COc1ccc2[nH]c3c(=O)n(N)c(C)nc3c2c1,-11,4,-2,nt,-1,-1,nt,nt,nt
Cc1ccc(S(=O)(=O)SC/C=C/CSS(=O)(=O)c2ccc(C)cc2)cc1,7,13,7,-2,20,nt,nt,nt,nt
CN(C)c1ccc(/C=C(\Cl)c2nc3ccccc3s2)cc1,17,nt,nt,14,25*,18,16,23,10
COC(=O)[C@@]1(OC(C)=O)CC(OC(C)=O)[C@H](OC(C)=O)[C@H](OC(C)=O)C1Br (some centres not stated),nt,-4,3,nt,nt,nt,nt,nt,nt
O=C(N/N=C/c1cccc2ccccc12)c1cc2ccccc2o1,-5,-6,-1,13,23*,nt,3,-2,4
O=[N+]([O-])c1ccc2c(c1)C=C1CCCCC1(N1CCCCC1)O2 (configuration not stated),-14,-3,-4,-9,24*,6,-8,-5,-1
CCOC(=O)COc1ccc2ccccc2c1/C=C/[N+](=O)[O-],-1,-6,0,-2,24*,0,34*,-3,90*
C/C(Cl)=C\Cn1c(O)c(N=O)c2ccccc21,19,-2,9,-26,21*,8,9,11,2
CCOc1ccc(N(C(=O)c2snc(C(N)=O)c2N)C(C(=O)NCC2CCCO2)c2ccc(C)o2)cc1 (configuration not stated),-11,-1,-1,8,-4,nt,nt,nt,nt
CCn1nc(NC(=O)c2cccnc2)c2cc3cccc(C)c3nc21,-20,-5,10,nt,23*,-16,-6,-1,1
Cc1ccc2nc(-c3cccnc3)c(Nc3ccccc3C)n2c1,-12,10,4,27,-4,-11,nt,nt,nt
CCS(=O)(=O)Nc1ccc(C2=NN(C(=O)c3ccco3)C(c3ccco3)C2)cc1 (configuration not stated),2,-9,-17,20,1,nt,nt,nt,nt
COC(=O)c1cc(OC)c(OC)c(OC)c1[N+](=O)[O-],-4,-6,-2,17,3,nt,nt,nt,nt
CN1CCN(C(=O)CSc2nc(-c3cccs3)cc(-c3cccs3)c2C#N)CC1,18,nt,nt,5,24*,-10,21,19,5
